Data reported in PubChem BioAssay (EPA / NIEHS).
Activity calls are given as the source filed them. How the source made its calls: active means hit-call score of the fitted dose curve at least 0.9, where 1 is the maximum; inactive means score below 0.9.

Key:
[1] = read-out: Vascular endothelial growth factor receptor 2 (Homo sapiens) (UniProt P35968); experiment: BSK_4H_VEGFRII: BioMAP Diversity Plus: 4H Assay for Vascular endothelial growth factor receptor 2 (VEGFR2) Biomarker Activity (AID 2283031); conditions: primary human endothelial cells (HUVEC); actives raise or lower the signal
Summary of the method: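 In this multiplexed HUVEC system, biomarker ELISA was performed after 24 h chemical exposure. Parallel SRB staining (TCA fixation, 560 nm) tracked cytotoxicity; DMSO served as baseline.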

[2] = read-out: Human Leukocyte Antigen - DR isotype (HLADR), HLA-DRA (gene 3122); experiment: BSK_BE3C_HLADR: BioMAP Diversity Plus: BE3C Assay for Human Leukocyte Antigen - DR isotype (HLADR) Biomarker Activity (AID 2283032); conditions: primary human bronchial epithelial cells; actives raise or lower the signal
Summary of the method: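 ELISA read-out of HLA-DR on human lung bronchial epithelial primary cells, measured 24 h post-dosing. Both increases and decreases were scored relative to DMSO vehicle.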

[3] = read-out: Vascular cell adhesion molecule 1 (VCAM1), VCAM1 (gene 7412); experiment: BSK_4H_VCAM1: BioMAP Diversity Plus: 4H Assay for Vascular cell adhesion molecule 1 (VCAM1) Biomarker Activity (AID 2283033); conditions: primary human endothelial cells (HUVEC); actives raise or lower the signal
Summary of the method: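 ELISA read-out of VCAM-1 on human umbilical vein endothelium 24 hours after chemical dosing; gain or loss of signal was fitted relative to DMSO, with sulforhodamine B staining of parallel cultures flagging overt cytotoxicity.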

[4] = read-out: Interferon-gamma inducible Protein 10 (IP10), CXCL10 (gene 3627); experiment: BSK_BE3C_IP10: BioMAP Diversity Plus: BE3C Assay for Interferon-gamma inducible Protein 10 (IP10) Biomarker Activity (AID 2283034); conditions: primary human bronchial epithelial cells; actives raise or lower the signal
Summary of the method: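 Chemical is dosed onto human lung bronchial epithelial primary cells, cultures are incubated 24 h, and IP-10 is then quantified by ELISA. Gain or loss of signal is fitted in both directions relative to DMSO.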

[5] = read-out: Transforming growth factor beta 1 (TGFb1), TGFB1 (gene 7040); experiment: BSK_BE3C_TGFb1: BioMAP Diversity Plus: BE3C Assay for Transforming growth factor beta 1 (TGFb1) Biomarker Activity (AID 2283036); conditions: primary human bronchial epithelial cells; actives raise or lower the signal
Summary of the method: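 Primary human lung bronchial epithelial cells; compound exposure 24 h; TGF-b1 by ELISA; bidirectional fit, DMSO baseline. Parallel SRB total-protein staining for cytotoxicity.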

[6] = read-out: Plasminogen activator inhibitor-1 (PAI1), SERPINE1 (gene 5054); experiment: BSK_BE3C_PAI1: BioMAP Diversity Plus: BE3C Assay for Plasminogen activator inhibitor-1 (PAI1) Biomarker Activity (AID 2283037); conditions: primary human bronchial epithelial cells; actives raise or lower the signal
Summary of the method: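 Primary human lung bronchial epithelial cells; chemical dosing; 24 h; PAI-1 measured by ELISA; bidirectional fit referenced to DMSO as negative control.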

[7] = read-out: urokinase plasminogen activator (uPA), PLAU (gene 5328); experiment: BSK_BE3C_uPA: BioMAP Diversity Plus: BE3C Assay for urokinase plasminogen activator (uPA) Biomarker Activity (AID 2283038); conditions: primary human bronchial epithelial cells; actives raise or lower the signal
Summary of the method: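 Using confluent primary human lung bronchial epithelial cultures, we dosed chemicals, waited 24 h, then ran a uPA ELISA, fitting bidirectionally against DMSO.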

[8] = read-out: Urokinase-type plasminogen activator receptor (uPAR), PLAUR (gene 5329); experiment: BSK_BE3C_uPAR: BioMAP Diversity Plus: BE3C Assay for Urokinase-type plasminogen activator receptor (uPAR) Biomarker Activity (AID 2283039); conditions: primary human bronchial epithelial cells; actives raise or lower the signal
Summary of the method: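 Human bronchial epithelial primary cells; chemical exposure 24 h; uPAR by ELISA; bidirectional fit vs DMSO control.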

[9] = read-out: Interleukin-6 (IL6), IL6 (gene 3569); experiment: BSK_CASM3C_IL6: BioMAP Diversity Plus: CASM3C Assay for Interleukin-6 (IL6) Biomarker Activity for (AID 2283040); conditions: primary human coronary artery smooth muscle cells; actives raise or lower the signal
[10] = read-out: Tissue plasminogen activator (tPA), PLAT (gene 5327); experiment: BSK_BE3C_tPA: BioMAP Diversity Plus: BE3C Assay for Tissue plasminogen activator (tPA) Biomarker Activity (AID 2283041); conditions: primary human bronchial epithelial cells; actives raise or lower the signal
Summary of the method: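 Primary human lung bronchial epithelial cultures receive test chemical; after 24 h, tPA is quantified by ELISA, and gain or loss of signal is fitted bidirectionally relative to DMSO baseline.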

[11] = read-out: Interleukin-8 (IL8), CXCL8 (gene 3576); experiment: BSK_CASM3C_IL8: BioMAP Diversity Plus: CASM3C Assay for Interleukin-8 (IL8) Biomarker Activity (AID 2283042); conditions: primary human coronary artery smooth muscle cells; actives raise or lower the signal;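 further: IL-8 protein level quantified by ELISA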
[12] = read-out: Human Leukocyte Antigen - DR isotype (HLADR), HLA-DRA (gene 3122); experiment: BSK_CASM3C_HLADR: BioMAP Diversity Plus: CASM3C Assay for Human Leukocyte Antigen - DR isotype (HLADR) Biomarker Activity (AID 2283043); conditions: primary human coronary artery smooth muscle cells; actives raise or lower the signal;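 further: cell-surface HLA-DR protein level quantified by ELISA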
[13] = read-out: Macrophage colony-stimulating factor (MCSF), CSF1 (gene 1435); experiment: BSK_CASM3C_MCSF: BioMAP Diversity Plus: CASM3C Assay for Macrophage colony-stimulating factor (MCSF) Biomarker Activity (AID 2283044); conditions: primary human coronary artery smooth muscle cells; actives raise or lower the signal;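 further: M-CSF protein amount quantified by ELISA after 24 h exposure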
[14] = read-out: Low-density lipoprotein receptor (LDLR), LDLR (gene 3949); experiment: BSK_CASM3C_LDLR: BioMAP Diversity Plus: CASM3C Assay for Low-density lipoprotein receptor (LDLR) Biomarker Activity (AID 2283045); conditions: primary human coronary artery smooth muscle cells; actives raise or lower the signal;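 further: LDLR protein level on the cell surface quantified by ELISA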
[15] = read-out: Monocyte Chemoattractant Protein-1 (MCP1), CCL2 (gene 6347); experiment: BSK_CASM3C_MCP1: BioMAP Diversity Plus: CASM3C Assay for Monocyte Chemoattractant Protein-1 (MCP1) Biomarker Activity (AID 2283046); conditions: primary human coronary artery smooth muscle cells; actives raise or lower the signal;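 further: MCP-1 level quantified by ELISA 24 h after dosing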
[16] = BSK_CASM3C_Proliferation: Cell Proliferation Assessment in the BioMAP Diversity Plus: CASM3C Assay (AID 2283047); conditions: primary human coronary artery smooth muscle cells;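 further: sulforhodamine B total protein stain as relative cell number at 560 nm; sub-confluent cells exposed 48 h before staining; fitted both ways against DMSO so gain or loss of cell number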
[17] = read-out: Monokine induced gamma interferon (MIG), CXCL9 (gene 4283); experiment: BSK_CASM3C_MIG: BioMAP Diversity Plus: CASM3C Assay for Monokine induced gamma interferon (MIG) Biomarker Activity (AID 2283048); conditions: primary human coronary artery smooth muscle cells; actives raise or lower the signal;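 further: MIG protein level measured by ELISA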
[18] = read-out: serum amyloid A (SAA), SAA1 (gene 6288); experiment: BSK_CASM3C_SAA: BioMAP Diversity Plus: CASM3C Assay for serum amyloid A (SAA) Biomarker Activity (AID 2283049); conditions: primary human coronary artery smooth muscle cells; actives raise or lower the signal;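 further: SAA protein level quantified by ELISA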
[19] = BSK_CASM3C_SRB: Viability Assessment in the BioMAP Diversity Plus: CASM3C Assay (AID 2283050); conditions: primary human coronary artery smooth muscle cells;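 further: total protein by SRB staining as cytotoxicity measure in parallel cultures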

Measured: AC50

Nc1ccc(Cl)cc1N
active: [3] 2.74 µM | [16] 6.89 µM
inactive: all other assays above

COC(=O)Nc1nc2ccccc2[nH]1
active: [12] 5.43 µM | [16] 8.49 µM
inactive: all other assays above

Nc1ccc(Cc2ccc(N)cc2)cc1
inactive: all assays above

Oc1ccc2ccc3cccc4ccc1c2c34
active: [2] 34.6 µM | [3] 34 µM | [4] 31.3 µM | [6] 27.5 µM | [8] 33 µM | [10] 36.1 µM | [12] 13.7 µM | [14] 10.5 µM | [18] 30.4 µM | [19] 30.1 µM
inactive: [1] | [7] | [9] | [11] | [13] | [15] | [17]

CC(O)CCO (stereo not given)
inactive: all assays above

CC(C)(O)c1cnn2c(-c3ccc(F)c(-c4c(F)cccc4C#N)c3)cnc2n1
active: [2] 36.5 µM | [4] 31.7 µM | [5] 31.4 µM | [6] 32.1 µM | [7] 30.2 µM | [8] 36.5 µM | [10] 25.3 µM | [12] 32.9 µM | [16] 26.1 µM
inactive: all other assays above

CCCCCCCCn1sccc1=O
inactive: [1]
active: [2] 7.16 µM | [3] 9.24 µM | [4] 9.14 µM | [5] 5.55 µM | [6] 7.33 µM | [7] 9.51 µM | [8] 12.9 µM | [9] 28.3 µM | [10] 6.84 µM | [11] 14.3 µM | [12] 4.85 µM | [13] 10.8 µM | [14] 12.8 µM | [15] 15 µM | [16] 1.28 µM | [17] 9.51 µM | [18] 17.2 µM | [19] 14.7 µM

Cc1cc(N=Nc2ccccc2C)ccc1N
active: [3] 33.1 µM | [6] 12 µM | [16] 23.6 µM
inactive: all other assays above
